# Experimental data published in PubChem BioAssay AID1508600 (Functional Genomics Laboratory (NCATS/FGL), 2020).
# Out of some 53,000 sequences screened, about 3,700 (7%) were called active. This is one part of a sample in which actives are shown more often than they occur. Values without a mark were called inactive.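 Rule for the calls: active = gene knockdowns whose robust z-score for IL-1 alpha signal is at least 2 or at most -2, so actives lie on both sides; inactive = the rest.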
# Assay: Components of the Cytosolic LPS Sensing Pathway: Gene Identification via Genome-wide siRNA Screen;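 note: robust z of the log signal after scaling to non-targeting control siRNA wells of the plate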
# Details: RAW264.7 macrophages, IL-1a HTRF, actives lie on both sides, screened at 100 nM (by protocol), cells primed 5 h with Pam3CSK4 first
# How it was run: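 Using IL-1a HTRF as read-out, the screen measured release from RAW264.7 cells after 48h siRNA knockdown (100 nM), 5 h Pam3CSK4 priming and 24 h cytosolic LipidA. Values were expressed relative to negative-control wells as robust z-scores.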
row,Sequence,z-score
1,GGCAAAGACAAGAAGCUGUTT against Drap1,-0.445
2,GCAAUGAGGAGUAUAUGUATT against Rfx5,2.89 (active)
3,CGUAAAUAUGCCCGUAGUUTT against Bpifa1,0.31
4,GUGACUCCCAAACUCCUGATT against Olfr1180,-1.81
5,CGAUGCUGACUGAGAUCAUTT against Rad23a,1.39
6,CCCAGUUGCUGUUCUUGACTT against Defb40,0.553
7,GGCCGGAGCUUACGAUUUUTT against Camk2d,0.309
8,GGCUCUGUGUUGGUAAUGATT against Yipf1,-0.538
9,GCCCUUGGAAUUUACCACUTT against Aldh8a1,-0.546
10,GGUGUGCAUCAAGCGACUGTT against Cacng6,2.1 (active)
11,GAAUAGAAGGGAAGAAAGUTT against Crb3,-2.08 (active)
12,GGCUCGACUUGGAGAAAAGTT against Atg13,0.0439
13,CGGUCCAGGAAGAAUGUUUTT against Bckdhb,-0.781
14,CGCACCUUUCUUUGGAAUGTT against Rab1b,1.72
15,GGAUGAGGUGAUUAAAGAATT against Cd9,2.38 (active)
16,GGAUCAUCCAAGUGUUCCGTT against Olfr555,1.51
17,GGAACCAAGCCAUGAUUUUTT against Mrgprb2,0.646
18,GGCUAUCUCGUAUUCUGAUTT against Olfr985,-1.62
19,GGCAUCAAAAAGCAGACAATT against Erich2,-1.98
20,GCGCACAGUACAUUCAUUUTT against Drd5,3.62 (active)
21,GGCCUUUGAGAAGAACAUUTT against Copz1,-2.16 (active)
22,GCUGAAGUGCAAGAACAAATT against Dmd,1.91
23,CCGUCAUCCGAGCAAUCAGTT against Kcnq5,-0.248

row,Sequence,z-score
1,GGGACAAUAAAACCAACACTT against Ulk4,-1.04
2,GGAAUGGAGUUUGGUUUUGTT against Extl1,2.67 (active)
3,CGAGCAUGCUGAAAAGACCTT against Steap1,-0.826
4,GCUUUAGGUAUGGUCCUAATT against A430072C10Rik,1.23
5,GGAUCAGCUGUUGCCAGAGTT against Zfp384,0.806
6,GGACUUCAAGGAUAGUGAGTT against Osm,-1.13
7,GGAUUAAUGUUUCCUGACUTT against Mturn,0.704
8,GCCUAUCAAUGUGUAUCUUTT against Tcf21,-0.497
9,GGGAUUGAGAUCCUCAUACTT against Olfr1179,0.125
10,GGCAAGUGCCCAAGUUUGUTT against Ifi35,1.08
11,GAUUCUUGUCGCUCAUAGCTT against Vmn1r52,-0.535
12,GGAAUUAAAAGAGCUGGGCTT against Selenon,0.697
13,GGAAAAACUGAAACAGUUUTT against Eif3a,1.06
14,GGGUGUAGUCCUGAAAGUATT against Arpc5l,2.45 (active)
15,GCCAGCUAAAGAAGUCUAUTT against Gpr17,2.81 (active)
16,CGUGUUCAAAAGAGUUUUCTT against Sos1,1.22
17,GCUUUACUCCCUAAAUUCATT against Dmrt3,0.755
18,GGAAGCUCUUAAAAGGUUGTT against Hdhd2,0.226
19,UGAUGCUAAGACUGAACCATT against Olfr541,-1.14
20,CCGCACAAGAGGUAGAUACTT against Ddx5,-2.56 (active)
21,GGUCUGAUUCACCAUAAUUTT against Sspn,0.313
22,GGAAGAAAAAAAAUCUCCATT against Frmd3,0.577
23,GCUUGGGUAAUAGAAAUCATT against Btnl1,0.6

row,Sequence,z-score
1,GCUGCACGAUCGGAAUGGUTT against Ssh1,-0.678
2,GCCUACACCAGUCCUUUGATT against Baiap2l1,0.509
3,CCUGCGUUGACCAAUCAGATT against C2cd2l,-1.26
4,CCAUGAUUAAGGGUCUCUATT against Ldha,0.111
5,GGCAGUGUACAUCUGGAUATT against Olfr611,1.85
6,CCCACUUCCGAUCCAAAGATT against Zfp593,0.936
7,CCCUACUAUUGACGAAAACTT against Hpn,1.66
8,CGGAAGAAUAAAAACCGGCTT against Meaf6,0.601
9,CCUACCAUAGCAACACUAUTT against Kcna2,3.14 (active)
10,GAUCUUAGCUGUGUGUGUGTT against Pf4,-2.57 (active)
11,GCAAAUGUAUUAUGUCCUUTT against Gm5478,0.0907
12,GGCCUUCACUGGUUAAAAUTT against Ankrd6,0.0966
13,GGACUAAGCAAUCUCUUUUTT against Gspt2,0.81
14,CCUCAUGUUAAUCUGGAGATT against Gabre,0.0167
15,GGCUCAUAUUUCCAUCAGATT against Tchhl1,-1.13
16,GCAGUACCGAGCAGCAGAATT against Acad10,-2.41 (active)
17,CCUCAUUCAGAGUAUAUAGTT against Vwa3a,-0.469
18,GGAUCAAGACAAAAAACUUTT against Arhgap17,-0.17
19,GCCUAAGAGUUUCAAUAAGTT against Tgtp1,-1.21
20,GCAAUGGUUCAGUAUGUACTT against Tpgs2,-2.01 (active)
21,GGAACUAGCCUUCACUGACTT against Rabggta,0.931
22,GGACGGUGACAAGAACAACTT against Tnnc1,1.72
23,GGUUAGGCACAAAUAAGUUTT against B230206H07Rik,1.08
